Measured values published in publication PMC7819943, “Rice protein-binding microarrays: a tool to detect cis-acting elements near promoter regions in rice”.
Over roughly 68,000 sequences, “fluorescence intensity (a.u.)” has its median near 9,100; the highest 2% begin near 16,000. Only a selection was taken, and the highest values are over-represented in it overall.

Biological target: OsWRKY34 (Oryza sativa, UniProt Q0JBA9 1-250)
Assay: protein-binding microarray (RPBM); PBS, 2% BSA, 51.3 ng/ul salmon testes DNA, 50 uM zinc acetate, 200 nM TF, 25 C, 1 h; high values mean tight binding
Settings: protein: recombinant; tags: N-terminal polyhistidine and DsRed monomer fusion (pET32a); label: CyDye5-dUTP incorporated in the synthesized complementary strand; 3' TTTTT single-stranded linker to array surface; dsDNA, one strand shown
In short: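 For the binding signal, per-feature fluorescence intensity was read in arbitrary units on an Axon 4000B scanner. Before scanning, a 2% BSA-blocked custom Agilent array made double-stranded with Cy5-dUTP was washed after 1 h at 25 °C with 200 nM protein and 50 µM zinc acetate. The proteins were Ni–NTA-purified transcription factors with N-terminal polyhistidine and DsRed fusions, expressed in E. coli BL21-CodonPlus.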

Sequence of OsWRKY34 (Q0JBA9 entry or part of it): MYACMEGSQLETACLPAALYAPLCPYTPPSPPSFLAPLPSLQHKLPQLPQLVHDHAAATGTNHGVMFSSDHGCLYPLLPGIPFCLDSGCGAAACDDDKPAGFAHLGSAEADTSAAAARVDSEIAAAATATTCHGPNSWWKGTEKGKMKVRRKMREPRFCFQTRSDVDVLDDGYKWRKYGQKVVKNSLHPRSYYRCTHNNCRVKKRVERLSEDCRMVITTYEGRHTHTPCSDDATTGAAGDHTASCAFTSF

| Sequence | binding signal |
| --- | --- |
| CCGTATTTTAATGTATATGACACCGTTGACTTTTTGACCACGGAGTCACCTAGTGCAG | 40800 fluorescence intensity (a.u.) |
| CACGACCTTAAGCCTCATAATTTGGACAATCACAGCAACTCGGAGTCACCTAGTGCAG | 9170 fluorescence intensity (a.u.) |
| CTCTTCATTTTTTTAATAGATAGCGTCGTTGACTTTTGAACGGAGTCACCTAGTGCAG | 14800 fluorescence intensity (a.u.) |
| TTTTTCTTGTGCTCTATCCATCCATGCCATGCCATTCATCCGGAGTCACCTAGTGCAG | 10200 fluorescence intensity (a.u.) |
| CTCTCGCCCTTCGCGCTGACCTCCTCACAGCTGCTCTCGCCGGAGTCACCTAGTGCAG | 8440 fluorescence intensity (a.u.) |
| CTCTCATCCGATTCCTGCGTTTTTCCTGTGGTTCAATCATCGGAGTCACCTAGTGCAG | 17900 fluorescence intensity (a.u.) |
| GCTAGCGCTGCCGCCCTACTCTTGATCCTAAATATTCATTCGGAGTCACCTAGTGCAG | 8210 fluorescence intensity (a.u.) |
| ACATGTGGGGCCTATTTATTTCTTTTTTTTTAAAAAAAAACGGAGTCACCTAGTGCAG | 8480 fluorescence intensity (a.u.) |
| TTATTGTTTTTATTGTCTTTTTTTCTTTATATTTCCAAAACGGAGTCACCTAGTGCAG | 11400 fluorescence intensity (a.u.) |
| CTTCTGTCATATCACCTTGCCGCTGCTTCTGATCATCTCCCGGAGTCACCTAGTGCAG | 8670 fluorescence intensity (a.u.) |
| TGTTATGCAAATGTGCAAATGCAAAAGTTGGCCGCAAGAACGGAGTCACCTAGTGCAG | 17600 fluorescence intensity (a.u.) |
| AAAGCCGTCGTATTGTCATCCGCCGCTCGCTGACTCATTCCGGAGTCACCTAGTGCAG | 8310 fluorescence intensity (a.u.) |
| TACAAGCCCGTTGCCATCTCTACTCCGGCCTCCTAGTCCTCGGAGTCACCTAGTGCAG | 9760 fluorescence intensity (a.u.) |
| TGGCCGGGAGGGTTGGCCCTTGTGGTTTCGGGGTTTGGTTCGGAGTCACCTAGTGCAG | 15900 fluorescence intensity (a.u.) |
| TGACGCCGTTGACTTTTTATCTAATGTTTGACTATTCGTCCGGAGTCACCTAGTGCAG | 43500 fluorescence intensity (a.u.) |
| TTATGCATCGATATATACCACATGTCAACCGATGAATTCACGGAGTCACCTAGTGCAG | 9490 fluorescence intensity (a.u.) |
| GATCTCTTGCAGCTGCGCATCTGTGCATGCATCCACACTACGGAGTCACCTAGTGCAG | 9260 fluorescence intensity (a.u.) |
| CTCAACTCGGGATGACATTTGGGGTGTTTTTTTTTTGCAACGGAGTCACCTAGTGCAG | 9820 fluorescence intensity (a.u.) |
| ATTGGATGTTAAGTTGTGTTTTTGCTGTTTCATGGTTTTACGGAGTCACCTAGTGCAG | 11400 fluorescence intensity (a.u.) |
| CTTCTCAAGTTCCAACCTTTGCGCTTTCTTATTATCAAAGCGGAGTCACCTAGTGCAG | 8550 fluorescence intensity (a.u.) |
| CTATAGGTGGATTTTTAGGGACTCACCCGTAAAAACAGGTCGGAGTCACCTAGTGCAG | 26800 fluorescence intensity (a.u.) |
| CTTCCTTTTCTCTTCTTCTTCTTCTTCTTTTGCGTGGGGACGGAGTCACCTAGTGCAG | 9650 fluorescence intensity (a.u.) |

| Sequence | binding signal |
| --- | --- |
| ACTTATATTTTTTTAACGTTTGATTGTTCGTCTTATTAAACGGAGTCACCTAGTGCAG | 9470 fluorescence intensity (a.u.) |
| TTCTTCTTTTCTTTTTTTTTTGTTTTCTTCTCATTCTTCTCGGAGTCACCTAGTGCAG | 10100 fluorescence intensity (a.u.) |
| TGAGGTTTTGGGTTCTTGGGCACTTCTTGTTCTAGCCAAGCGGAGTCACCTAGTGCAG | 9900 fluorescence intensity (a.u.) |
| TGTTTTCTTCTCATTCTTCTTTTTTCCCTTTCTTTTGCTCCGGAGTCACCTAGTGCAG | 8390 fluorescence intensity (a.u.) |
| CTTACTTGGTCACTCCCTTTTTGTTATCTGATTTAGACGTCGGAGTCACCTAGTGCAG | 8230 fluorescence intensity (a.u.) |
| CTTTTTTAAACATGTTTGACCGTTCGTCTTATTTAAAAAACGGAGTCACCTAGTGCAG | 9350 fluorescence intensity (a.u.) |
| TACGTTTCAGTTGTGCTTGTTCGGACCTTTCGATTTCTTTCGGAGTCACCTAGTGCAG | 13900 fluorescence intensity (a.u.) |
| TGCTCAACATCCATCTTTCTTTCTTTCTTTTTCTCTTTTTCGGAGTCACCTAGTGCAG | 11300 fluorescence intensity (a.u.) |
| TTCTTCCCAGCCAGTGTTCCTAGTATCCATTCTCTCTCAACGGAGTCACCTAGTGCAG | 9850 fluorescence intensity (a.u.) |
| AATTAGTTTCTTGCTTCTTCTTTTTTCTTTTCTTTTTCATCGGAGTCACCTAGTGCAG | 8210 fluorescence intensity (a.u.) |
| TGACTTTTTAGCATATGTTTGACCGTTCGTCTTATTCAAACGGAGTCACCTAGTGCAG | 13600 fluorescence intensity (a.u.) |
| ACCTGTGCTTGATGGGATGGAAGCTTGGATTAGGTTGGTTCGGAGTCACCTAGTGCAG | 8560 fluorescence intensity (a.u.) |
| TGTCAGTCACTGTCCCCTTCGTGGTCGTCTTCGCCACTTCCGGAGTCACCTAGTGCAG | 9210 fluorescence intensity (a.u.) |
| CGTCGAGTATCTGTATCTCTAAGCATTTCTTGTTGACTTTCGGAGTCACCTAGTGCAG | 10600 fluorescence intensity (a.u.) |
| CCGCGCATTTTTTTGGTTCGAAATTCCTTTGCTAAGCAAACGGAGTCACCTAGTGCAG | 8380 fluorescence intensity (a.u.) |
| ATTGACTTTTTTAAAAATGTTTGACCATTCGTCTTATTCACGGAGTCACCTAGTGCAG | 9010 fluorescence intensity (a.u.) |
| ATAGTTTGTTGTTTCCCAGACATAATTTTTACTAGCTTATCGGAGTCACCTAGTGCAG | 9630 fluorescence intensity (a.u.) |
| ACAAACCCGACCTTGAACTCGAAACAGGCGCACATCCCACCGGAGTCACCTAGTGCAG | 8560 fluorescence intensity (a.u.) |
| TATTTTTGACCAGAGGGAGGGTTTTTTTTTTTTTGAGAGACGGAGTCACCTAGTGCAG | 10300 fluorescence intensity (a.u.) |
| CACTCTGCCTCACCTCACCTCACCTCACGTCCTCACCTCCCGGAGTCACCTAGTGCAG | 10300 fluorescence intensity (a.u.) |
| GTTTTTTTTTTTCCTTTCACTTCCTTCCTGGGCTTTATTTCGGAGTCACCTAGTGCAG | 17300 fluorescence intensity (a.u.) |
| CTTATCTCATTTTATCTCGGTTTTTGTTAACTTGTTTTTTCGGAGTCACCTAGTGCAG | 18200 fluorescence intensity (a.u.) |
